COUP-TFII inh: NR2F2 transcriptional activity inhibitors, primary screen, cell-based, luciferase reporter, HEK293T, luminescence; COUP transcription factor 2 (Homo sapiens), P24468; HEK293T NGFI-A luciferase reporter; inhibition, % at 8.6 µM; hit rate 0.7% among 370,000; AID 686940, 2013;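 active means inhibition above a per-plate cutoff, mean inhibition of test wells between control levels plus 3 SD, cut at about 38% in these data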;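 further: cells cotransfected with COUP-TFII expression vector driving the NGFI-A reporter; 0% = median of COUP-TF2 test wells and 100% = reporter-only cells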
NCOA3 inh: SRC3 coactivator transcriptional activity inhibitors, primary screen, cell-based, luminescence; Nuclear receptor coactivator 3 (Homo sapiens), Q9Y6Q9; HEK293 GAL4-SRC3 luciferase reporter; inhibition, % at 3.6 µM; hit rate 0.17% among 360,000; AID 588352, 2011;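 active means inhibition above a per-campaign cutoff, the mean of all compounds plus 3 SD, cut at about 60% in these data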;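 further: 0% = DMSO-treated cells and 100% = gossypol-treated cells at 36 µM; higher means less SRC3-driven luciferase light from the GAL4 reporter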
SRC1 inh: SRC1 coactivator transcriptional activity inhibitors, primary screen, cell-based, luminescence | Nuclear receptor coactivator 1 (Homo sapiens), Q15788 | HEK293 GAL4-SRC1 luciferase reporter | inhibition, % at 3.6 µM | hit rate 0.12% among 360,000 | AID 588354, 2011;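 active means inhibition above the campaign mean plus 3 SD, with each screening campaign given its own cutoff, cut at about 60% in these data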;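 further: 0% = DMSO treated cells and 100% = gossypol at 36 µM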
SRC2 inh: inhibition of GAL4-SRC2 driven luciferase reporter, primary screen, SRC2 inhibitor project, cell-based, luminescence; HEK293 GAL4-SRC2 luciferase reporter; Nuclear receptor coactivator 2 (Homo sapiens), Q15596; inhibition, % at 9 µM; hit rate 0.17% among 370,000; AID 651957, 2012;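 active means inhibition above the mean inhibition of all tested compounds plus 3 SD, set per campaign, cut at about 52% in these data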;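 further: 0% = DMSO treated cells and 100% = cells given Gossypol at 36 µM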
LRH-1 inv ag: LRH-1 (NR5A2) inverse agonists, primary screen, cell-based, luminescence, HEK293T, StAR-luciferase reporter; Nuclear receptor subfamily 5 group A member 2 (Homo sapiens), O00482; inhibition, % at 3.6 µM; LRH-1 transfected, 24 h; hit rate 0.13% among 360,000;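 active means inhibition above the mean inhibition of all tested compounds plus 3 SD, cut at about 73% in these data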;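 further: 0% = DMSO wells and 100% = reporter-only cells lacking LRH-1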
Gal4-VP16 ctr: Gal4-VP16 luciferase reporter inhibitors, counter-screen for COUP-TFII antagonist project, cell-based, luminescence, HEK293; shares compounds with COUP-TFII inh; hit rate 25% among 2,500; inhibition, % at 8.5 µM; AID 687007, 2013; in the data active means inhibition above about 13%
COUP-TFII conf: NR2F2 transcriptional activity inhibitors, confirmation, cell-based, luciferase reporter, HEK293, triplicate; shares compounds with COUP-TFII inh; HEK293 NGFI-A luciferase reporter, luminescence; inhibition, % at 8.5 µM; hit rate 45% among 2,500; AID 687008, 2013;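 active means mean inhibition over three repeats above a set limit taken from the earlier primary screen, cut at about 38% in these data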;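 further: 100% = cells given the luciferase reporter alone without the COUP-TF2 vector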
* hit, by the source's call; ! = not confirmed by another sample. Compounds with a hit are over-represented: about 0.84% of the library has one in this group of screens.

CCCCN(C)C(=O)CSc1nnc(-c2cc(OC)c(OC)c(OC)c2)o1 was read as COUP-TFII inh -13 and SRC2 inh 0.
For CCOc1ccc(N=C(NN)c2ccc3ccccc3n2)cc1 the results were COUP-TFII inh 40*, NCOA3 inh 44, SRC1 inh 43, SRC2 inh 38, LRH-1 inv ag 16, Gal4-VP16 ctr -41 and COUP-TFII conf -14.
`CC(C)(C)c1ccc(-n2ncc3c2CCCC3NC(=O)C2(C(N)=O)CC2)cc1` (centres undefined) gave COUP-TFII inh 65*, NCOA3 inh 29, SRC1 inh -12, SRC2 inh 27, LRH-1 inv ag 30, Gal4-VP16 ctr -8 and COUP-TFII conf 60*.
Screening COC(=O)[C@]12C[C@H](CC(=O)N3CCCCC3)C(=O)N(CCC3=CCCCC3)C1=C[C@H](COCc1ccccc1)O[C@@H]2C returned COUP-TFII inh 17 and SRC2 inh -14.
`CC1CCC2(CCC(=O)N2CCCOC(=O)Nc2cccc(C(F)(F)F)c2)CC1` (centres undefined) gave COUP-TFII inh -8 and SRC2 inh -41.
`CCCC1CCC2(CC1)CCC2OC(=O)Nc1ccccc1C` (centres undefined) gave COUP-TFII inh -14.
Screening COc1cc(C(=O)NCc2ccc(S(N)(=O)=O)cc2)ccc1OCC(=O)Nc1cccc(C(F)(F)F)c1 returned COUP-TFII inh 0, NCOA3 inh -4, SRC1 inh -18, SRC2 inh -5 and LRH-1 inv ag 13.
CC1C(=O)N(Cc2ccccc2F)c2ccccc2N1C(=O)c1c(F)cccc1F (centres undefined) was read as COUP-TFII inh 47*, NCOA3 inh 16, SRC1 inh 11, SRC2 inh 11, LRH-1 inv ag -11, Gal4-VP16 ctr -5 and COUP-TFII conf 18.
CCN(c1ccccc1)S(=O)(=O)c1cc(C(=O)Nc2ccc(F)c(F)c2)ccc1F was read as COUP-TFII inh 44*, NCOA3 inh 12, SRC1 inh 14, SRC2 inh 3, LRH-1 inv ag 34, Gal4-VP16 ctr -9 and COUP-TFII conf 28.
For C=CCN1C(=O)[C@@H](CC(=O)N2CCCC2)[C@]2(C(=O)OCC)CCCCC/C=C/12 the results were COUP-TFII inh 5 and SRC2 inh -5.
`COc1ccc(C(=O)Nc2ccc(S(=O)(=O)N3CCOCC3)cc2)cc1` gave COUP-TFII inh 1, NCOA3 inh 8, SRC1 inh -39, SRC2 inh 3 and LRH-1 inv ag 13.
COc1ccc(C(=O)C2(C(=O)NCc3ccccc3)CC(c3ccccn3)=NO2)cc1 (centres undefined) was read as COUP-TFII inh -2 and SRC2 inh -28.
Screening c1ccc(-c2cn(-c3ccccc3)c3[n+]2CCS3)cc1 returned COUP-TFII inh 10, NCOA3 inh 14, SRC1 inh -10, SRC2 inh 15 and LRH-1 inv ag 6.
For O=C1C(N2CCOCC2)=C(n2nnc3ccccc32)C(=O)c2ccccc21 the results were COUP-TFII inh 39*, NCOA3 inh 25, SRC1 inh -20, SRC2 inh 58*, LRH-1 inv ag 20, Gal4-VP16 ctr 19* and COUP-TFII conf 31.
`COC1=CC(=O)c2nc(Cl)ccc2C1=O` gave COUP-TFII inh 38*, NCOA3 inh 59, SRC1 inh 64*, SRC2 inh 49, LRH-1 inv ag 76*, Gal4-VP16 ctr 35* and COUP-TFII conf 26.
Screening COc1ccccc1N1CCN(C(=O)c2sc3nc(-c4ccc(F)cc4)cn3c2C)CC1 returned COUP-TFII inh 52*, NCOA3 inh 18, SRC1 inh 8, SRC2 inh 17, LRH-1 inv ag -3, Gal4-VP16 ctr 1 and COUP-TFII conf 30.
Screening O=C(OC(c1ccccc1)c1nccc2ccccc12)c1ccccc1 (centres undefined) returned COUP-TFII inh 81*, NCOA3 inh 70*, SRC1 inh 67*, SRC2 inh 61*, LRH-1 inv ag 76*, Gal4-VP16 ctr 53* and COUP-TFII conf 87*.
Screening Cc1nc(Oc2ccccc2)c2oc3ccccc3c2n1 returned COUP-TFII inh 2, NCOA3 inh 2, SRC1 inh -21, SRC2 inh -28 and LRH-1 inv ag -13.
For COc1ccc(/C=C2\SC(=O)N(CCCC(=O)Nc3cc(Cl)ccc3C(=O)O)C2=O)cc1 the results were COUP-TFII inh 101*, NCOA3 inh 83*, SRC1 inh 78*, SRC2 inh 92*, LRH-1 inv ag 82*, Gal4-VP16 ctr 89* and COUP-TFII conf 101*.
For c1ccc2c(c1)OCC(CNc1ncnc3sccc13)O2 (centres undefined) the results were COUP-TFII inh 78*, NCOA3 inh 33, SRC1 inh 20, SRC2 inh 30, LRH-1 inv ag 42, Gal4-VP16 ctr -17 and COUP-TFII conf 58*.
O=C(O)Cn1cnc2c(OCc3ccccc3)ncnc21 was read as COUP-TFII inh -9, NCOA3 inh -36, SRC1 inh 3, SRC2 inh 18 and LRH-1 inv ag 0.
Cc1ccc(OCCN2CCN(C(=O)CCC(=O)Nc3nnc(CC(C)C)s3)CC2)cc1 was read as COUP-TFII inh 56*, NCOA3 inh 24, SRC1 inh 32, SRC2 inh 8, LRH-1 inv ag 25, Gal4-VP16 ctr 4 and COUP-TFII conf 33.
`COC(=O)C1=C(C)N(C)C(=NCc2ccc3c(c2)OCO3)NC1c1ccc(C(F)(F)F)cc1` (centres undefined) gave COUP-TFII inh 13 and SRC2 inh -19.
Screening Cc1cc(C(=O)NCC2COc3ccccc3O2)c2ccccc2n1 (centres undefined) returned COUP-TFII inh 38*, NCOA3 inh 19, SRC1 inh 10, SRC2 inh -19, LRH-1 inv ag -4, Gal4-VP16 ctr 4 and COUP-TFII conf 5.
`CCCn1nc(C(=O)Nc2ccc3nc(N4CCOCC4)sc3c2)ccc1=O` gave COUP-TFII inh 43*, NCOA3 inh 11, SRC1 inh 1, SRC2 inh 14, LRH-1 inv ag 35, Gal4-VP16 ctr 10 and COUP-TFII conf 36.

Source: PubChem BioAssay
